Outcome and AC50 data for four compounds are collected here from PubChem BioAssay (EPA / NIEHS).

Results filed as inconclusive are left out. Activity calls are given as the source filed them. How the source made its calls, unless noted: active means hit-call score of the fitted dose curve at least 0.9, where 1 is the maximum; inactive means score below 0.9.

Assay [1] has as its target Hepatocyte nuclear factor 3-beta (Homo sapiens) (UniProt Q9Y261). In words: ATG_FoxA2_CIS: Attagene CIS-FACTORIAL HepG2 Assay for human Forkhead box A2 (FOXA2) (AID 2282942). The conditions noted are these: HepG2 cis-reporter transcription factor activity, 24 h; actives raise or lower the signal. The essentials: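 Endogenous transcription factor activity was read in HepG2 cells carrying transiently transfected cis-promoter reporter units. After 24 h dosing, reporter mRNA was quantified by RT-PCR and capillary electrophoresis, and values fitted bidirectionally versus DMSO.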

The target in assay [2] is Heat shock factor protein 1 (Homo sapiens) (UniProt Q00613). Put plainly: ATG_HSE_CIS: Attagene CIS-FACTORIAL HepG2 Assay for human Heat Shock Transcription Factor 1 (HSE) (AID 2282953). The conditions noted are these: HepG2 HSE cis-reporter, Attagene RNA transcription; actives raise or lower the signal. Put shortly: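 HepG2 cells transfected with cis-promoter reporter units sensing endogenous transcription factor activity; reporter mRNA quantified 24 h post-dose by RT-PCR and capillary electrophoresis of 6-FAM-labelled products. Bidirectional fitting against DMSO.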

Assay [3] is described as follows: ATG_RORE_CIS: Attagene CIS-FACTORIAL HepG2 Assay for human RAR-related Orphan Receptor Element (RORE) (AID 2282959). The conditions noted are these: HepG2 Attagene cis-factorial RORE reporter, mRNA; actives raise or lower the signal. Put shortly:
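Cells were HepG2 carrying transfected cis-regulated reporter constructs, dosed for 24 hours. Total RNA was reverse-transcribed and reporter cDNA amplified, fluorescently labeled and sized by capillary electrophoresis. Activity was fitted bidirectionally relative to DMSO.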

A short description of assay [4]: ATG_Sox_CIS: Attagene CIS-FACTORIAL HepG2 Assay for human SRY-box transcription factor (SOX) (AID 2282960). The following applies: HepG2 Attagene cis-factorial SOX reporter, mRNA; actives raise or lower the signal. The essentials:
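Transient MRTU transfection of HepG2; 24 h compound incubation; TriZol RNA, oligo(dT) RT, PCR, 6-FAM primer extension, HpaI cut, CE. Bidirectional fit, DMSO = baseline.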

For assay [5], the target named is Transcription factor Sp1 (Homo sapiens) (UniProt P08047). Put plainly: ATG_Sp1_CIS: Attagene CIS-FACTORIAL HepG2 Assay for human Specificity Protein 1 (Sp1) (AID 2282961). The following applies: HepG2 Sp1 cis-reporter transcription, actives raise or lower the signal. Put shortly: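 Endogenous Sp1 activity was gauged in human liver HepG2 cells bearing transfected reporter units under a cis-regulating promoter. After 24 h dosing, reporter mRNA was quantified by RT-PCR with capillary electrophoresis, and activity fitted bidirectionally versus DMSO.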

A short description of assay [6]: ATG_SREBP_CIS: Attagene CIS-FACTORIAL HepG2 Assay for human Sterol Regulatory Element Binding (SREBP) (AID 2282962). The following applies: HepG2 Attagene cis-factorial SREBP reporter, mRNA; actives raise or lower the signal. The essentials: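 In this cis-format assay, HepG2 liver cells express reporters controlled by promoter elements responsive to native transcription factors. Exposure lasts 24 h; reporter mRNA fluorescence from capillary electrophoresis gives the signal, fitted bidirectionally against DMSO.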

The target in assay [7] is Signal transducer and activator of transcription 3 (Homo sapiens) (UniProt P40763). In words: ATG_STAT3_CIS: Attagene CIS-FACTORIAL HepG2 Assay for human Signal Transducer and Activator of Transcription 3 (STAT3) (AID 2282963). The following applies: HepG2, Attagene cis-factorial STAT3 reporter transcription; actives raise or lower the signal. Put shortly: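 Readout: fluorescent reporter mRNA fragments resolved by capillary electrophoresis. Setup: HepG2 transfected with MRTUs reporting endogenous transcription-factor activity, dosed 24 h. Gain or loss of signal fitted bidirectionally against DMSO control.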

The nature of assay [8]: ATG_TA_CIS: Attagene CIS-FACTORIAL HepG2 Assay for human TA Basal Promoter (AID 2282964). The conditions noted are these: HepG2 Attagene CIS-factorial TA basal promoter reporter; actives raise or lower the signal. Put shortly: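 HepG2 cells transiently transfected with multiple reporter units under cis promoter elements, reporting endogenous transcription factor activity; this endpoint tracks the TA basal promoter as background control. Reporter mRNA after 24 h dosing measured by RT-PCR/capillary electrophoresis; bidirectional fits versus DMSO.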

Assay [9] can be described thus: ATG_TCF_b_cat_CIS: Attagene CIS-FACTORIAL HepG2 Assay for human T-Cell-Factor with beta-catenin (TCF/b-cat) (AID 2282965). The following applies: HepG2 TCF/beta-catenin cis-reporter transcription, actives raise or lower the signal. Put shortly: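 HepG2 cells transiently transfected with cis-promoter-driven multiplexed reporter units; reporter mRNA measured 24 h after dosing by RT-PCR, FAM labelling, HpaI digestion and capillary electrophoresis. Bidirectional fitting relative to DMSO baseline.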

Assay [10] can be described thus: ATG_TAL_CIS: Attagene CIS-FACTORIAL HepG2 Assay for human TAL Basal Promoter (AID 2282966).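 Further: background control endpoint measuring basal TAL promoter reporter mRNA not a specific factor.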 The conditions noted are these: HepG2 Attagene cis-factorial TAL promoter reporter; actives raise or lower the signal. Put shortly: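 Human hepatoma HepG2 cells, transfected with promoter-regulated reporter units, were treated 24 h. Reporter transcript levels, measured through RT-PCR and capillary electrophoresis, were fitted for gain or loss relative to DMSO.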

Assay [11] in a line: ATG_VDRE_CIS: Attagene CIS-FACTORIAL HepG2 Assay for human Vitamin D Receptor Element (VDRE) (AID 2282968). The following applies: HepG2 VDRE cis-reporter transcription, actives raise or lower the signal. The essentials: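 Transient MRTU transfection of HepG2, 24 h compound exposure. Readout: reporter transcripts via RT-PCR and capillary electrophoresis, fluorescence. Bidirectional fit vs DMSO.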

Assay [12] deals with Transcriptional activator Myb (Homo sapiens) (UniProt P10242). In words: ATG_Myb_CIS: Attagene CIS-FACTORIAL HepG2 Assay for human Myeloblastosis (Myb) Proto-Oncogene Transcription Factor (AID 2282986). The conditions noted are these: HepG2 Attagene CIS-FACTORIAL Myb reporter transcription; actives raise or lower the signal. The essentials:
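Steps: transfect HepG2 with cis-regulated reporter units; dose with chemical for 24 h; isolate RNA, reverse-transcribe, PCR-amplify and FAM-label reporter sequences; digest with HpaI; resolve by capillary electrophoresis. Activity fitted in both directions relative to DMSO.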

Assay [13] concerns the target Nuclear respiratory factor 1 (Homo sapiens) (UniProt Q16656). In words: ATG_NRF1_CIS: Attagene CIS-FACTORIAL HepG2 Assay for human Nuclear Respiratory Factor 1 (NRF1) Orphan Gene (AID 2282987). The conditions noted are these: HepG2 NRF1 cis-element reporter, Attagene multiplex; actives raise or lower the signal. The essentials: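 Fluorescence intensity of labelled reporter cDNA fragments, resolved by capillary electrophoresis, served as readout for NRF1 cis-element activity. Transiently transfected HepG2 cells were dosed for 24 hours; activity in either direction was fitted against DMSO negative control.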

Assay [14] can be described thus: ATG_NFI_CIS: Attagene CIS-FACTORIAL HepG2 Assay for human Nuclear Factor I (NFI) (AID 2282989). The following applies: HepG2 cis-regulatory reporter, NFI response element transcription; actives raise or lower the signal. Put shortly:
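Endogenous TF activity in HepG2 cells transiently transfected with cis-element-driven multiplexed reporter units, read 24 h after dosing. Reporter mRNA quantified by RT-PCR, 6-FAM labelling, HpaI digestion and capillary electrophoresis; bidirectional fit versus DMSO.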

Assay [15] addresses Myc proto-oncogene protein (Homo sapiens) (UniProt P01106). Put plainly: ATG_Myc_CIS: Attagene CIS-FACTORIAL HepG2 Assay for human Myelocytomatosis (Myc) Proto-Oncogene Transcription Factor (AID 2282990). The following applies: HepG2, Attagene cis-reporter transcription factor activity; actives raise or lower the signal. Put shortly: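 Transiently transfected HepG2 cells bearing cis-promoter reporter units for endogenous transcription factors; 24 h exposure. Reporter mRNA measured by RT-PCR, 6-FAM primer extension, HpaI cut and capillary electrophoresis; bidirectional fit relative to DMSO.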

A short description of assay [16]: ATG_NRF2_ARE_CIS: Attagene CIS-FACTORIAL HepG2 Assay for human Nuclear Factor Erythroid 2 Related Factor 2 (NFR2) response to Antioxidant Response Elements (ARE) (AID 2282992). The conditions noted are these: HepG2 Attagene ARE/NRF2 reporter, transcription factor activity; actives raise or lower the signal. Put shortly: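 Using transiently transfected HepG2 cells exposed for 24 h, reporter mRNA levels were determined by RT-PCR with fluorescent primer extension and capillary electrophoresis, analysed for gain or loss of signal against DMSO.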

Assay [17] can be described thus: ATG_Oct_MLP_CIS: Attagene CIS-FACTORIAL HepG2 Assay for human Octamer-Binding Transcription Factor (Oct) (AID 2282993). The conditions noted are these: HepG2 Attagene cis-factorial Oct reporter, mRNA; actives raise or lower the signal. Put shortly: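 HepG2 cells transiently transfected with cis-element-driven reporter transcription units (endogenous TF activity); 24 h compound exposure. Reporter mRNA quantified by RT-PCR, 6-FAM labelling, HpaI digestion and capillary electrophoresis; bidirectional fit versus DMSO baseline.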

Assay [18] has as its target Nuclear receptor subfamily 1 group I member 2 (Homo sapiens) (UniProt O75469). In words: ATG_PXR_TRANS: Attagene TRANS-FACTORIAL HepG2 Assay for human Pregnane X Receptor (PXR) (AID 2283008; active means hit-call score of the fitted dose curve at least 0.9, where 1 is the maximum). The essentials:
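Multiplexed TRANS reporter panel in HepG2; this component tracks PXR-Gal4-driven reporter mRNA after 24 h dosing, measured by RT-PCR with capillary electrophoresis fluorescence, fitted against DMSO.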

The nature of assay [19]: ATG_XTT_Cytotoxicity: Cytotoxicity Assessment in the Attagene TRANS-FACTORIAL HepG2 Assay (AID 2283584; active means hit-call score of the fitted dose curve at least 0.9, where 1 is the maximum). Put shortly:
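24 h chemical exposure of reporter-transfected HepG2; XTT signal loss vs DMSO indicates cytotoxicity.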

Assay [20] concerns the target Cellular tumor antigen p53 (Homo sapiens) (UniProt P04637). Put plainly: ATG_p53_CIS: Attagene CIS-FACTORIAL HepG2 Assay for human p53 Transcription Factor (AID 2282994). The following applies: HepG2 p53 cis-element reporter, Attagene mRNA; actives raise or lower the signal. The essentials: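 In HepG2 cells, reporter transcription units under cis-regulatory promoters were transiently introduced. Following 24 h treatment, RNA was processed to labelled, digested cDNA fragments read by capillary electrophoresis; fitting was bidirectional versus DMSO.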

Myc proto-oncogene protein (Homo sapiens), sequence (P01106 whole entry, looked up): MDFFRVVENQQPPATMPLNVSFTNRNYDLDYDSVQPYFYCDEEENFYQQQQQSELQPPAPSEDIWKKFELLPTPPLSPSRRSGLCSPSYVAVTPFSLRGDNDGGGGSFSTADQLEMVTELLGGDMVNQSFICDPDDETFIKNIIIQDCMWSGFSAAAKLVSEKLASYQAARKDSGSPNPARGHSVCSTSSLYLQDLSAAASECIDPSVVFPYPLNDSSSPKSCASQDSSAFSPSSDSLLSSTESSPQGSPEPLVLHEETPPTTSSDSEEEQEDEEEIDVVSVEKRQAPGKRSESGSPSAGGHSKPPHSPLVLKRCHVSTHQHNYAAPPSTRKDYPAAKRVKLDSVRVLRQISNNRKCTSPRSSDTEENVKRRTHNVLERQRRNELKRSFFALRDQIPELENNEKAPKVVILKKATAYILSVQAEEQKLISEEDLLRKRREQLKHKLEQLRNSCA
Nuclear respiratory factor 1 (Homo sapiens), sequence (Q16656 whole entry, looked up, the tested form may be a part): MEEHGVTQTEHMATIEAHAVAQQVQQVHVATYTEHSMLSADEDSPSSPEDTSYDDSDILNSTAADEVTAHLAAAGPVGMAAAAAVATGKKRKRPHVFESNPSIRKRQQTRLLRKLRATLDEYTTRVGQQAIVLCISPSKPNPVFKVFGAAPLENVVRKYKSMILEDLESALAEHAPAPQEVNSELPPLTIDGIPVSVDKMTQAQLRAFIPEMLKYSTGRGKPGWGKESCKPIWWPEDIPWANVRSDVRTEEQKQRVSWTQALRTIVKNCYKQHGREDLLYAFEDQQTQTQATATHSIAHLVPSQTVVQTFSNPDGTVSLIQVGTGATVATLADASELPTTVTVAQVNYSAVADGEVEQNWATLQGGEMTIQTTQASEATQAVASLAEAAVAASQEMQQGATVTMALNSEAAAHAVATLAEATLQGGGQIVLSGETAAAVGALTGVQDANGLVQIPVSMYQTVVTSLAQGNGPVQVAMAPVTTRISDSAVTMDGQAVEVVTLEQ
Transcriptional activator Myb (Homo sapiens), sequence (P10242 whole entry, looked up): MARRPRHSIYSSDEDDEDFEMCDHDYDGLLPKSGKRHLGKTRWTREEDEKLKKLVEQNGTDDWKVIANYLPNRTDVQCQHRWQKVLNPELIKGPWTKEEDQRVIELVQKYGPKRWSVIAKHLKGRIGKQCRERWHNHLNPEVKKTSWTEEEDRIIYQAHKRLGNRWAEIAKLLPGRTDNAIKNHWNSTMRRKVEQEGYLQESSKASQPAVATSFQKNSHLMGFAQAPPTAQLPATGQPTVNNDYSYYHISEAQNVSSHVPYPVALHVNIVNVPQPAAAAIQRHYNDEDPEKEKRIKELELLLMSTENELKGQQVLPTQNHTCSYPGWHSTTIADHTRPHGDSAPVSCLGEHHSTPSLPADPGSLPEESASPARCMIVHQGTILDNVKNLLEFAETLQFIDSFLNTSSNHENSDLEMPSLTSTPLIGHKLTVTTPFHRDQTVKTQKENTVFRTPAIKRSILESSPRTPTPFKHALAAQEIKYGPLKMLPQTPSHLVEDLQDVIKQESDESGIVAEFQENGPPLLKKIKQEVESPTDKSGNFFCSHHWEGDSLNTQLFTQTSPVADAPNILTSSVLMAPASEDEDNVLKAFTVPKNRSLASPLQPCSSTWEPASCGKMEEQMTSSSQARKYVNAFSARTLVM
Signal transducer and activator of transcription 3 (Homo sapiens), sequence (P40763 whole entry, looked up, the tested form may be a part): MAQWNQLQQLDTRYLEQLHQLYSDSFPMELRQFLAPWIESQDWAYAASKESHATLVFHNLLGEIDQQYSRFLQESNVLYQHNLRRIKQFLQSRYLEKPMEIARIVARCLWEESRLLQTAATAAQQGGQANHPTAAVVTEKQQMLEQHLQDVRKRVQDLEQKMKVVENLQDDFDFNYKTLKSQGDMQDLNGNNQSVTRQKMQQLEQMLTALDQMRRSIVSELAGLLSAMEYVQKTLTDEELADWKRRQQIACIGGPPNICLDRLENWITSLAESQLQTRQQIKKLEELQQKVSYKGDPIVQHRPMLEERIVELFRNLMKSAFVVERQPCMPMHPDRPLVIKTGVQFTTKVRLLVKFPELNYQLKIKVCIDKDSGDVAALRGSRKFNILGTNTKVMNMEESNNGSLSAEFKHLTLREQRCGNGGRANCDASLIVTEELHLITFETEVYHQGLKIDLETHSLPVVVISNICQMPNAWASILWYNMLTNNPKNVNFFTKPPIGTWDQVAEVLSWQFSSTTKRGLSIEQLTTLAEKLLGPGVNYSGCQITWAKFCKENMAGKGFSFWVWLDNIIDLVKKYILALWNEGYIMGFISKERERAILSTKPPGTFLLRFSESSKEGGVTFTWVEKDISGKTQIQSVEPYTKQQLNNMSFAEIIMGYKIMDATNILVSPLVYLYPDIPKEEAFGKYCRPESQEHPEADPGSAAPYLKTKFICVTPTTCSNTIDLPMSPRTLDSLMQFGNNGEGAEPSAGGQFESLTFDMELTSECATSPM
Transcription factor Sp1 (Homo sapiens), sequence (P08047 whole entry, looked up): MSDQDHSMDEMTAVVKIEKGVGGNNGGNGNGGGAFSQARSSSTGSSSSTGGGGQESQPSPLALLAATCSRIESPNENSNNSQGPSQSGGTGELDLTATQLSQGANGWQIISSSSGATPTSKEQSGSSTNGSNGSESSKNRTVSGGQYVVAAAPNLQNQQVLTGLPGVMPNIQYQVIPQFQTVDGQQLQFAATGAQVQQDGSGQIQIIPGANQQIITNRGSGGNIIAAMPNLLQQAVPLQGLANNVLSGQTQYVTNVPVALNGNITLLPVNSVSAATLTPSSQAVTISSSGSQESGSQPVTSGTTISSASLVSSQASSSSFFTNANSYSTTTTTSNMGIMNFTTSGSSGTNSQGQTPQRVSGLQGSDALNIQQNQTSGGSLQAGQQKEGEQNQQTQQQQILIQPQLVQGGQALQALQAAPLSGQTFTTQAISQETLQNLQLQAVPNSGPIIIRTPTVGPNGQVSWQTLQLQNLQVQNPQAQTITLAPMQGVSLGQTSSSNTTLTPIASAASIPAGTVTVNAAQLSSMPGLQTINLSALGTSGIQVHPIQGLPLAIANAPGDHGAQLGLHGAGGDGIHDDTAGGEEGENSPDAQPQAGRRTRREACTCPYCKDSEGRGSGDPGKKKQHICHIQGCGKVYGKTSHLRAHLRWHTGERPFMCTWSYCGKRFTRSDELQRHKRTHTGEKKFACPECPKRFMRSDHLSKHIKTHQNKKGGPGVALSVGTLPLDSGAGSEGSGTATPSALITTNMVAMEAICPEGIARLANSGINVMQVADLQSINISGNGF
Heat shock factor protein 1 (Homo sapiens), sequence (Q00613 whole entry, looked up): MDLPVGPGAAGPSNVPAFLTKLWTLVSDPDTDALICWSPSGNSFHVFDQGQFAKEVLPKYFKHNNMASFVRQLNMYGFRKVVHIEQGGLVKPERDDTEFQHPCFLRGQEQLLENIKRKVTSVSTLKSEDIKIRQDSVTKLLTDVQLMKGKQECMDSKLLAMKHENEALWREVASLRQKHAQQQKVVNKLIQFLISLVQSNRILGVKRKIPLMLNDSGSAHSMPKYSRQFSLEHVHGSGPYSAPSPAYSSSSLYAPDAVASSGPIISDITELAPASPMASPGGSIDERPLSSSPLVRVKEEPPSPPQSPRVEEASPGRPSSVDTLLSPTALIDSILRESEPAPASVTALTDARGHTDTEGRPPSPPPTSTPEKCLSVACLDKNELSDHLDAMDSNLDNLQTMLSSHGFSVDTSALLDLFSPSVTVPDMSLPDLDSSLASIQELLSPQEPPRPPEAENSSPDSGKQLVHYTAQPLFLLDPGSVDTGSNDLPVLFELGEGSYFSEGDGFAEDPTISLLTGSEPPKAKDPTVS
Nuclear receptor subfamily 1 group I member 2 (Homo sapiens), sequence (O75469 whole entry, looked up, the tested form may be a part): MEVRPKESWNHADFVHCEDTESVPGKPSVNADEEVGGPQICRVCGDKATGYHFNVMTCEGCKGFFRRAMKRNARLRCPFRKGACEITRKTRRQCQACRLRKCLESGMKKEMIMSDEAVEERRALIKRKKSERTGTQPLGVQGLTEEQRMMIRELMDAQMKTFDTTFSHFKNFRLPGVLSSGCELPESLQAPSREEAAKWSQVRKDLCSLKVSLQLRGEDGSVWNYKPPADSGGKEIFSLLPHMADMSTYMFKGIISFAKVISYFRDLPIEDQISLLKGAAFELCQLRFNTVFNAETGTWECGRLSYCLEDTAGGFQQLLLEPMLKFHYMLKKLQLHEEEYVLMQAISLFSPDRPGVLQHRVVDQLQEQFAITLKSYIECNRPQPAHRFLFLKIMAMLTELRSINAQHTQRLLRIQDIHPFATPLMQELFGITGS
Cellular tumor antigen p53 (Homo sapiens), sequence (P04637 whole entry, looked up, the tested form may be a part): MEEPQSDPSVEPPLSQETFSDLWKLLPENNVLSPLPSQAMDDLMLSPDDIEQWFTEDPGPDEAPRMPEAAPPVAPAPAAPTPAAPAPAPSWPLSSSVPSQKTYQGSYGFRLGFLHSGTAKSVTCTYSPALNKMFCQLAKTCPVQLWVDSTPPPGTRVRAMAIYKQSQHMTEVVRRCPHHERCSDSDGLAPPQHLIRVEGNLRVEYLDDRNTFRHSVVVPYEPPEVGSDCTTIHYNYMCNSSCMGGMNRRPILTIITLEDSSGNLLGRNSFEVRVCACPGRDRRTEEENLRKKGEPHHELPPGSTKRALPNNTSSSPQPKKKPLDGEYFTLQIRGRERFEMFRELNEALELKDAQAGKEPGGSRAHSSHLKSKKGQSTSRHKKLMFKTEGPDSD
Hepatocyte nuclear factor 3-beta (Homo sapiens), sequence (Q9Y261 whole entry, looked up): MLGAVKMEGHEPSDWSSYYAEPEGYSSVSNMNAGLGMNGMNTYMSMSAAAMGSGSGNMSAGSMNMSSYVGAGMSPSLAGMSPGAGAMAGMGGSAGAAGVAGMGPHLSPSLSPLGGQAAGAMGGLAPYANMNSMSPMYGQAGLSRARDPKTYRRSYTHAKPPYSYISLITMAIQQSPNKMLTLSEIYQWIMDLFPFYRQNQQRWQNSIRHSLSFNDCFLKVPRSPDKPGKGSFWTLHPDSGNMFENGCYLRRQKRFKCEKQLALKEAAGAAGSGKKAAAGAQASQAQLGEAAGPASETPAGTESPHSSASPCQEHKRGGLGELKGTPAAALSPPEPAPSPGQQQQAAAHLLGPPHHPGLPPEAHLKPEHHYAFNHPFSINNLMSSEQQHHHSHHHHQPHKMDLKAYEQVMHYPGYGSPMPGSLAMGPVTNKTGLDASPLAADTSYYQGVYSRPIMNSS

What is called AC50 is the midpoint of the concentration-response curve, whichever way the signal moves. Regarding `C=C1CC[C@H]2C[C@@H]1C2(C)C`, the compound was called inactive in assay [1], in assay [2], in assay [3], in assay [4], in assay [5] and in assay [6]. In addition, the call in [7], in [8], in [9], in assay [10], in assay [11] and in [12] was inactive. In addition, the outcome in assay [13], in [14], in assay [15], in assay [17] and in assay [19] was inactive. Also, the AC50 in [16] is 21.9 µM (active); in [18] it was 10.4 µM (active).

`CCc1cc(C(N)=S)ccn1`: the compound was classed as inactive in assay [1], in assay [2], in [3], in assay [4], in [5] and in assay [6]. Further, the compound was classed as inactive in assay [7], in assay [8], in assay [9], in assay [10], in assay [11] and in assay [12]. Besides, the call in assay [13], in [14], in assay [15], in [16], in assay [17] and in assay [20] was inactive. In addition, the compound was called inactive in assay [19].

With `Brc1ccc(Oc2ccc(Br)cc2)cc1`, the result in assay [1], in assay [2], in [3], in [4], in assay [5] and in assay [6] was inactive. The compound was classed as inactive in assay [7], in assay [8], in assay [9], in assay [10], in assay [11] and in assay [12]. Besides, the compound was called inactive in [13], in assay [14], in assay [15], in [17] and in assay [20]. Further, the AC50 in [16] is 66.4 µM (active); in assay [18], 7.35 µM (active).

Consider `Cc1cc(-n2nc3ccc(Cl)cc3n2)c(O)c(C(C)(C)C)c1`, for which the result in assay [1], in assay [2], in [3], in [4], in assay [5] and in assay [6] was inactive. For the same compound, the compound was called inactive in assay [7], in assay [8], in [9], in [10], in assay [11] and in [12]. For the same compound, the compound was classed as inactive in assay [13], in assay [14], in assay [15], in assay [16], in assay [17] and in assay [20]. Further, the result in assay [18] and in assay [19] was inactive.
